Assay [1] is described as follows: antimalarial activity against Dd2 strain (AID 2302;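 active means growth inhibition above 50% at the single 2 µM test dose, taken to imply half-maximal potency below 2 µM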;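 further: 0% = DMSO untreated growth and 100% = chloroquine plus artemisinin killed control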). The settings on record: P. falciparum Dd2 in RBCs, LDH growth readout, 72 h; at 2 µM; stronger effect = higher value.
Assay [2] in a line: HepG2 cytotoxicity, primary screen, cytotoxicity control for P. falciparum antimalarial project, cell-based, ATP luminescence (AID 2303;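 active means inhibition above 50%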;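 further: 0% = DMSO wells and 100% = digitonin-killed cells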). The conditions noted are these: HepG2 viability, 24-48 h, at 10 µM, stronger effect = higher value.
In assay [3] the target is L-lactate dehydrogenase (Plasmodium falciparum (isolate CDC / Honduras)) (UniProt Q27743). The assay can be described thus: PfLDH activity inhibition – cell lysate, 3D7 strain, counter-screen for P. falciparum growth inhibition project (AID 2304).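 Further: 0% = vehicle and 100% = reference inhibitor.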 The conditions noted are these: P. falciparum 3D7 crude extract, LDH APAD/NBT absorbance; at 2 µM; stronger effect = higher value.
L-lactate dehydrogenase (Plasmodium falciparum (isolate CDC / Honduras)), sequence (Q27743 whole entry, looked up): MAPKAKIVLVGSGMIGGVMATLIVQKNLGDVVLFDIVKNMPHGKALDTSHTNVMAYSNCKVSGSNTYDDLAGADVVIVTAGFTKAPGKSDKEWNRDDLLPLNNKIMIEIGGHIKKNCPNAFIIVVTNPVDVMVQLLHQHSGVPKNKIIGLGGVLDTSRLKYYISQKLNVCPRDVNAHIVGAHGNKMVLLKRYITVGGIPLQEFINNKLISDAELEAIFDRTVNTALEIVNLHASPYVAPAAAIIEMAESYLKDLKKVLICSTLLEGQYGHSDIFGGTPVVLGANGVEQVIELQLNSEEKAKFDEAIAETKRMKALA
Assay [4] is described as follows: inhibition of 3D7 malaria parasite growth – strain 3D7 (AID 2306).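 Further: 0% = DMSO wells and 100% = chloroquine plus artemisinin control wells.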 The settings on record: P. falciparum 3D7 erythrocytic growth, LDH absorbance, 72 h; at 2 µM; stronger effect = higher value.
Assay [5] addresses Calcium-dependent protein kinase 1 (Plasmodium falciparum (isolate 3D7)) (UniProt P62344). The experiment in a line: PfCDPK1 kinase inhibitors, biochemical, TCAMS library (AID 1159585; cut-off not given, nearly all actives have IC50 up to about 0.98 µM;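 further: inhibitors leave more ATP so luminescence rises with inhibition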). The settings on record: recombinant PfCDPK1, Kinase-Glo ATP depletion luminescence.
The target in assay [6] is Plasmodium falciparum protein kinase 6 (PK6, PF3D7_1337100) (UniProt Q8IDW1). The assay can be described thus: PfPK6 kinase inhibitors, biochemical, TCAMS library (AID 1159586). The settings on record: recombinant PfPK6, Kinase-Glo ATP depletion luminescence.
Plasmodium falciparum protein kinase 6 (PK6, PF3D7_1337100), sequence (Q8IDW1 1-305): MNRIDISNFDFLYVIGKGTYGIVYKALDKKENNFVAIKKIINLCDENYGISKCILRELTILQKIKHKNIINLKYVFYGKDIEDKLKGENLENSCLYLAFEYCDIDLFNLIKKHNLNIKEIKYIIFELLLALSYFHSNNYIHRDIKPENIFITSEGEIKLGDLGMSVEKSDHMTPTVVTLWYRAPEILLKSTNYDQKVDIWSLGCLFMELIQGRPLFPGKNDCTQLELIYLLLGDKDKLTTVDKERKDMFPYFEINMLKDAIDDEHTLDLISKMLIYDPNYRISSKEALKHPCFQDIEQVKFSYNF
In assay [7] the target is Protein kinase 7 (PK7), Plasmodium falciparum 3D7 (PF3D7_0213400) (UniProt Q7YTF7). The experiment in a line: inhibition of Plasmodium PK7 catalytic activity – biochemical, TCAMS antimalarial set, Kinase-Glo luminescence (AID 1159587). The settings on record: recombinant PfPK7, Kinase-Glo ATP depletion luminescence.
Protein kinase 7 (PK7), Plasmodium falciparum 3D7 (PF3D7_0213400), sequence (Q7YTF7 1-343): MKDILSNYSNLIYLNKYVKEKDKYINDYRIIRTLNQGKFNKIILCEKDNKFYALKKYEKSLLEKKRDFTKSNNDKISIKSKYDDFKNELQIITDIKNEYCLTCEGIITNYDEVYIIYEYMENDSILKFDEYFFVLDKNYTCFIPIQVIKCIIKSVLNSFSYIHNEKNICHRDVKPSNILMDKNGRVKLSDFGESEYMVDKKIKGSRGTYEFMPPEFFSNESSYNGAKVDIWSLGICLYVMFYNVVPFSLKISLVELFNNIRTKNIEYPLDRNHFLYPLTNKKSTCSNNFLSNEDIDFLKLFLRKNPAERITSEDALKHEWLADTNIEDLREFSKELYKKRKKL
In assay [8] the target is Calcium-dependent protein kinase 4 (Plasmodium falciparum (isolate 3D7)) (UniProt Q8IBS5). The assay can be described thus: PfCDPK4 kinase inhibitors, biochemical, TCAMS library (AID 1159588; cut-off not given, nearly all actives have IC50 up to about 0.91 µM). The conditions noted are these: recombinant PfCDPK4, Kinase-Glo ATP depletion luminescence.
Calcium-dependent protein kinase 4 (Plasmodium falciparum (isolate 3D7)), sequence (Q8IBS5 whole entry, looked up): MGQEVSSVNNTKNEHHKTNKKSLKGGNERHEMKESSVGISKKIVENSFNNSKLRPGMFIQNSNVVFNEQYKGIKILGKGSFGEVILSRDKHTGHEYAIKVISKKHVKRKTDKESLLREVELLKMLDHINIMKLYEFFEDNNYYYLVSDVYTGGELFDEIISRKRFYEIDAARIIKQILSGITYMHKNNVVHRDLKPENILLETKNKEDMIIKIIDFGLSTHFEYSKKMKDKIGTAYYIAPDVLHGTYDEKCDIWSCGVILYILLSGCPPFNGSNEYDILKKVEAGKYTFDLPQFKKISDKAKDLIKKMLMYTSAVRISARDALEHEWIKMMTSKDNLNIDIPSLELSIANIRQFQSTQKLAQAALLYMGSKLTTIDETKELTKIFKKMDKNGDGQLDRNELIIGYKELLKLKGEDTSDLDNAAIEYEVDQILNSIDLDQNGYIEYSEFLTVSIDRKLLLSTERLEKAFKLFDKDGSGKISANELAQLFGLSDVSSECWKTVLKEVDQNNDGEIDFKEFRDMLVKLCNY

A number with no mark means an inactive call. For some of these results: Results with a measured potency or affinity are listed apart. Activity calls are given as the source filed them. Unless noted, how the calls were made is not given here.

Among the data in PubChem BioAssay are growth inhibition, inhibition and outcome values, retold here.

Calcium-dependent protein kinase 1 (Plasmodium falciparum (isolate 3D7)), sequence (P62344 whole entry, looked up): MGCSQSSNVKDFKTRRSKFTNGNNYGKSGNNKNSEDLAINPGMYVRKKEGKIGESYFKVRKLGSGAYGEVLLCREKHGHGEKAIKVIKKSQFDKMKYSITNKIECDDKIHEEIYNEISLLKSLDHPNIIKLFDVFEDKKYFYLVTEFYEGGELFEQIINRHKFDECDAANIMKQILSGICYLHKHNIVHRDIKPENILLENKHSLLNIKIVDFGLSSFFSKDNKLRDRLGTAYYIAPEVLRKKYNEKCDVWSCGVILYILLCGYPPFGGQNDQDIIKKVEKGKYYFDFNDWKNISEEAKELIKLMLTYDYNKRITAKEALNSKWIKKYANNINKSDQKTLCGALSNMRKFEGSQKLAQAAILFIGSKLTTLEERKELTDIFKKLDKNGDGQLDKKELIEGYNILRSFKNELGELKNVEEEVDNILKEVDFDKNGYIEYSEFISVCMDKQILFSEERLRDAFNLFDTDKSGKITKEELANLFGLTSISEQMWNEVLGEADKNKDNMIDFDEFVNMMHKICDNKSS

Turning to `Cc1cnc(-c2ccc(NC(=O)N3CCc4cc5nccc(N6CCN7CCC[C@H]7C6)c5cc43)c3ccccc23)o1`, the growth inhibition is 45% in assay [1] and 100% (active) in assay [4]. Further, the inhibition is 12% in assay [2] and -1% in assay [3]. Besides, the outcome in assay [5], in assay [6], in assay [7] and in assay [8] was inactive.

For `COc1ccc2nccc([C@@H](O)CN3CCC(NC(=O)c4cc5c(F)cc(F)cc5[nH]4)CC3)c2c1`, the growth inhibition is 98% (active) in assay [1] and 101% (active) in assay [4]. For the same compound, the inhibition is 33% in assay [2] and -1% in assay [3]. Also, the outcome in assay [5], in assay [6], in assay [7] and in assay [8] was inactive.

`COc1cc(Cc2cnc(N)nc2N)cc(OCCCCC2SC(=O)NC2=O)c1OC` (stereo not given): the growth inhibition in assay [1] was 0%; in assay [4], 94% (active). In addition, the inhibition in assay [2] is -9%; in assay [3], 7%. For the same compound, the result in assay [5], in assay [6], in assay [7] and in assay [8] was inactive.

On to `COC(=O)c1ccc(Nc2nccc(Nc3ccc(Oc4ccccc4)cc3)n2)cc1`, for which the growth inhibition in assay [1] is 15%; in assay [4], 93% (active). The inhibition was -10% in assay [2] and 7% in assay [3]. The result in assay [5], in assay [6], in assay [7] and in assay [8] was inactive.

`COc1ccc(C2CCN(CCCCNC(=O)c3ccc(NC(=O)c4ccc(Cl)cc4)cc3)C2)c(OC)c1` (stereo not given): the growth inhibition in assay [1] is -1%; in assay [4], 84% (active). In addition, the inhibition in assay [2] is 18%; in assay [3], 2%. For the same compound, the result in assay [5], in assay [6], in assay [7] and in assay [8] was inactive.

Consider `CS(=O)(=O)c1ccc(-c2cnc(N)c(-c3ccc(O)cc3)c2)cc1`, for which the growth inhibition in assay [1] was 94% (active); in assay [4], 84% (active). Moreover, the inhibition in assay [2] is 38%; in assay [3], 2%. Moreover, the result in assay [5], in assay [6], in assay [7] and in assay [8] was inactive.

Regarding `Cc1c(-c2cccc(C(C)(C)NC3CCN(Cc4ccccc4)CC3)c2)cnc(N)c1C`, the growth inhibition in assay [1] is 39%; in assay [4], 100% (active). In addition, the inhibition in assay [2] is 14%; in assay [3], -6%. Moreover, the outcome in assay [5], in assay [6], in assay [7] and in assay [8] was inactive.

As to `CC(=O)Nc1ccc(C(=O)Nc2cccc(-c3csc(-c4nc5ccccc5[nH]4)c3)c2)cn1`, the growth inhibition in assay [1] is 97% (active); in assay [4] it was 101% (active). Besides, the inhibition in assay [2] is 6%; in assay [3], -3%. In addition, the result in assay [5], in assay [6], in assay [7] and in assay [8] was inactive.

On to `COc1ccc([N+](=O)[O-])cc1N(Cc1ccccc1-c1ccccc1)S(=O)(=O)c1ccc(C(F)(F)F)cc1[N+](=O)[O-]`, for which the growth inhibition in assay [1] is 92% (active); in assay [4] it was 88% (active). The inhibition was 2% in assay [2] and -6% in assay [3]. The outcome in assay [5], in assay [6], in assay [7] and in assay [8] was inactive.

For `N#Cc1ccc(Cn2ccc3c4c(N)nc(N)nc4ccc32)cc1`, the values for the growth inhibition in assay [1] and in assay [4] were 95% (active) and 92% (active), respectively. For the same compound, the inhibition in assay [2] was 64% (active); in assay [3], 0%. For the same compound, the outcome in assay [5], in assay [6], in assay [7] and in assay [8] was inactive.

`Cc1nnc2c(NC(=O)NC(C)C)cc3cc(-c4ccc(CN5CCCCC5)cc4)ccc3n12`: the growth inhibition was 8% in assay [1] and 87% (active) in assay [4]. Besides, the inhibition in assay [2] is 70% (active); in assay [3] it was 1%. Besides, the outcome in assay [5], in assay [6], in assay [7] and in assay [8] was inactive.

With `Cc1cc(C(=O)Nc2ccc(-c3ccccc3)cc2)no1`, the growth inhibition in assay [1] is 94% (active); in assay [4], 90% (active). The inhibition in assay [2] was 6%; in assay [3], -3%. The result in assay [5], in assay [6], in assay [7] and in assay [8] was inactive.

Regarding `CCCc1cc(OC)c(CC2c3cc(O)c(C)cc3CCN2C)cc1OC` (stereo not given), the growth inhibition was 89% (active) in assay [1] and 99% (active) in assay [4]. The inhibition in assay [2] was 32%; in assay [3] it was -2%. The outcome in assay [5], in assay [6], in assay [7] and in assay [8] was inactive.

As for `NC1CCN(CCc2ccc(NS(=O)(=O)c3cccc4ccccc34)cc2)CC1`, the growth inhibition was 4% in assay [1] and 94% (active) in assay [4]. The results for the inhibition in assay [2] and in assay [3] were 21% and 4%, respectively. Besides, the outcome in assay [5], in assay [6], in assay [7] and in assay [8] was inactive.

For the compound `CN(C)CCC(O)C=C(c1ccc(Cl)cc1)c1ccc(Cl)cc1` (stereo not given), the figures for the growth inhibition in assay [1] and in assay [4] were 85% (active) and 93% (active), respectively. For the same compound, the inhibition in assay [2] is 33%; in assay [3], 1%. Moreover, the result in assay [5], in assay [6], in assay [7] and in assay [8] was inactive.

Turning to `CC(=O)NC1=NC(C)(C)N(OCc2ccc(Cl)c(Cl)c2)C(NC(C)=O)=N1`, the values for the growth inhibition in assay [1] and in assay [4] were 97% (active) and 94% (active), respectively. The results for the inhibition in assay [2] and in assay [3] were 68% (active) and -5%, respectively. In addition, the outcome in assay [5], in assay [6], in assay [7] and in assay [8] was inactive.

As for `CC(=O)c1ccc(-c2cccc3c(CC(=O)Nc4ccc5nccc(N6CCN(C)CC6)c5c4)cccc23)cc1`, the growth inhibition was 96% (active) in assay [1] and 101% (active) in assay [4]. For the same compound, the inhibition is 3% in assay [2] and -11% in assay [3]. The outcome in assay [5], in assay [6], in assay [7] and in assay [8] was inactive.

As to `CCC(C)OC(=O)C1=C(C)NC2=C(C(=O)CC(c3ccc(OC)c(OC)c3)C2)C1c1cccc(O)c1` (stereo not given), the growth inhibition is 98% (active) in assay [1] and 100% (active) in assay [4]. Besides, the inhibition in assay [2] was -8%; in assay [3], 0%. Also, the result in assay [5], in assay [6], in assay [7] and in assay [8] was inactive.

As for `CN(C)c1ccc(CN2CCC(NC(=O)c3ccc(-c4cccc(F)c4)s3)CC2)cc1`, the growth inhibition was 18% in assay [1] and 91% (active) in assay [4]. Besides, the inhibition in assay [2] was 55% (active); in assay [3], -1%. The result in assay [5], in assay [6], in assay [7] and in assay [8] was inactive.

Take `CCCCCOc1ccc(C(O)C(CCC(CN2CCCCCC2)C(O)c2ccc(OCCCCC)cc2)CN2CCCCCC2)cc1` (stereo not given): the figures for the growth inhibition in assay [1] and in assay [4] were 93% (active) and 99% (active), respectively. The inhibition in assay [2] was 99% (active); in assay [3] it was 0%. Moreover, the result in assay [5], in assay [6], in assay [7] and in assay [8] was inactive.
